Rows were chosen to be rich in hits. Some 4% of all compounds tested hit in one or more screens of this group.
VHR inh abs – blocks human VHR1 dual specificity phosphatase; AID 1654; P51452; inhibition, % at 13.3 µM; recombinant VHR phosphatase, pNPP absorbance; hit rate 0.52% among 290,000; in the data active = inhibition above about 50%
Target sequence (P51452 whole entry, looked up): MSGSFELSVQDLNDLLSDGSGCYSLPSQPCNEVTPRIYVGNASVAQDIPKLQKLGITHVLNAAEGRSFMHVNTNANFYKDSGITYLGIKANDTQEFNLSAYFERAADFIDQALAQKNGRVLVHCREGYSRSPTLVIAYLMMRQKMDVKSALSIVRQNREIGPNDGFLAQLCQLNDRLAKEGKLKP
MazF activator – MazEF (E. coli) toxin RNase activation; FAM/BHQ RNA-DNA oligo cleavage fluorescence, 5 h; activation, % at 20 µM; hit rate 0.32% among 350,000; AID 504720; in the data active = activation above about 50%
Target sequence (P0AE70 whole entry, looked up): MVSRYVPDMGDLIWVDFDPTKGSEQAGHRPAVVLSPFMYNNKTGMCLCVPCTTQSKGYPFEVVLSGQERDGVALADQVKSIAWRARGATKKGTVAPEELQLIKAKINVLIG
BoNT-A LC inh2 – BoNT A light chain protease inhibition. AID 588499. inhibition, % at 10 µM. hit rate 0.17% among 360,000. multiplex microsphere protease substrate cleavage, flow cytometry; also: plate controls were buffer without enzyme for full effect and enzyme alone for no effect
Anthrax LF prot – anthrax lethal factor protease inhibition; multiplex microsphere protease cleavage assay, LF; hit rate 0.12% among 360,000; P15917; inhibition, % at 10 µM; also: plate controls were buffer without enzyme for full effect and enzyme alone for no effect
Autofluor counter – flagged as autofluorescent in microsphere protease counterscreen; compound autofluorescence counterscreen, microsphere flow cytometry; stronger effect = higher value; fluorescence intensity (no concentration beside the values); hit rate 3.1% among 360,000; AID 624483; in the data active = fluorescence intensity above about 16000; inconclusive = no clear call, values can overlap the other calls
BoNT F protease – BoNT F light chain protease inhibition | Multiplex microsphere protease cleavage assay, flow cytometry | inhibition, % at 10 µM | hit rate 0.22% among 360,000 | AID 588497; in the data active = inhibition above about 35%, passing the limit was not always enough; inconclusive = no clear call, values can overlap the other calls; also: plate controls were buffer without enzyme for full effect and enzyme alone for no effect
* marks the source's active call; other numbers are inactive results; ? = inconclusive; . = not tested or not shown; + = active, no number. Rule as the data show it, unless noted: active = inhibition above about 30%; inconclusive = no clear call, values can overlap the other calls; inactive = below that.

SMILES	VHR inh abs	MazF activator	BoNT-A LC inh2	Anthrax LF prot	Autofluor counter	BoNT F protease
Cc1cc(C)c(/C=C(\C#N)S(=O)(=O)c2ccccc2)[nH]1	36	-5	0	-9	6403	-5
CCNC(=S)N/N=C/c1ccc(OCCOc2ccccc2C)cc1	6	-15	1	4	23540*	-1
Cc1cc(C(C)(C)C)nc2[nH]n(-c3ccccc3)c(=O)c12	28	3	-4	1	20895*	-7
CCOC(=O)N1C(=O)[C@@](CC)(c2ccccc2)N1C(=O)OCC	25	8	0	-2	3541	1
O=S1(=O)CCOCCCN1Cc1cccc(F)c1	13	5	-1	-6	3520	-4
CN(Cc1ccccc1)C(=O)c1ccccc1NC(=O)c1ccccc1	2	-4	3	0	22709*	2
COC(=O)C(C)Sc1nnc(-c2ccncc2)o1 (centres undefined)	-16	4	?	-5	21757*	-2
CCCS(=O)(=O)Nc1cccc(-c2ccc3nnc(C)n3n2)c1	14	4	0	0	2402	4
CC(C)[C@H](N)c1nnc(SCc2ccc(Cl)cc2)o1	10	-4	-2	-5	25032*	-5
O=C(O)c1ccc(S(=O)(=O)N(Cc2ccc(F)cc2)C2CCCCC2)cc1	-32	-1	.	.	.	.
Cc1ccccc1-c1nnn(CC(=O)NCc2ccc3c(c2)OCO3)n1	23	5	-2	1	21659*	0
CCC(CC)NC(=O)CCc1nc2ccccc2c(=O)[nH]1	51*	3	0	-6	10586	-2
CC1=NNC(=O)C1CCC(=O)N/N=C/c1ccccc1 (centres undefined)	20	-2	0	1	5999	5
Cc1cc(C)c(C#N)c(SC2CCCCC2=O)n1 (centres undefined)	11	-6	1	0	11332	2
COc1cc(C(=S)N2CCCC2)ccc1O	15	-1	2	0	20063*	2
C=CCNC(=S)NNC(=O)Cn1c(-c2ccccc2)cc(=O)n2ncnc12	19	1	-3	32*	3880	?
CCOc1ccccc1/C=C/c1onc(C)c1S(=O)(=O)N1CCC(C(=O)N(CC)CC)CC1	-22	2	0	-1	5982	2
COc1ccc(-c2nn(-c3ccccc3)cc2/C=C2/SC(=S)N(CCC(=O)O)C2=O)cc1	-10	-22	-3	5	2874	-10
C=CCn1c(SCC(=O)Nc2ccc3c(c2)OCO3)nnc1-c1ccccc1	17	0	-1	-1	3769	2
COc1ccc(-c2nn(-c3ccccc3)cc2/C=C2/SC(=S)N(CCC(=O)O)C2=O)c(C)c1	11	-56	0	37*	2885	-13
CN(C)S(=O)(=O)c1ccc(Cl)c(C(=O)OCC(=O)NC(=O)NC2CCCC2)c1	.	1	-1	-5	3459	-11
COc1cc(C(=O)N(Cc2ccccn2)CC2CCCO2)cc(OC)c1OC (centres undefined)	8	-7	3	1	21493*	5
O=C1CS/C(=N\C(=O)N2c3ccccc3Sc3ccccc32)N1	13	12	-1	1	24179*	-3
CCOC(=O)CCc1c(C)nc2c(c(C)nn2-c2ccccc2)c1C	17	1	1	9	4196	4
O=C(COc1ccc(Cl)cc1)NNC(=O)c1cccnc1	7	5	0	4	4504	-6
SMILES	VHR inh abs	MazF activator	BoNT-A LC inh2	Anthrax LF prot	Autofluor counter	BoNT F protease
COC(=O)C(Cc1c[nH]c2ccccc12)NC(=O)c1ccccc1Br (centres undefined)	1	1	-3	1	3359	?
CCOC(=O)C1CCCCN1C(=O)CCc1c(C)nc2ncnn2c1C (centres undefined)	34	9	-5	2	21476*	-5
O=S(=O)(c1ccc2ccccc2c1)N1CCN(C2Cc3ccccc3C2)CC1	13	-8	0	1	2310	4
COc1ccccc1NS(=O)(=O)c1ccc(C(=O)NCC(c2ccccc2OC)N2CCCC2)cc1 (centres undefined)	.	5	-1	-5	13517	2
COCCN(Cc1ccco1)C(=O)C1CCCN(c2ncnc3c2nc2n3CCCCC2)C1 (centres undefined)	52*	10	-1	-2	6276	-4
COc1ccc(OC)c(/C=N/NC(=O)Cn2ccnc2C)c1	9	-2	-2	-6	4377	?
COC(=O)c1[nH]c2c(c1C)C(=O)CC(c1cc(OC)c(OC)c(OC)c1)C2 (centres undefined)	52*	3	-1	7	3149	6
C=CCn1c(CCNC(=O)c2cccs2)nnc1SCC(=O)Nc1cccc(Cl)c1C	47	9	?	1	20193*	-3
Cc1ccc(N2C(=O)NC(NC(=O)c3ccc(Cl)cc3)(C(F)(F)F)C2=O)cc1 (centres undefined)	-4	3	0	-2	2424	-4
CC1CC(C)CN(C(=O)CCNC(=O)c2ccccc2Cl)C1 (centres undefined)	10	2	0	-4	5918	-4
O=C(NCc1cccnc1)c1cccnc1-c1nc2ccccc2s1	-18	3	1	1	22730*	1
COc1ccc(CC(=O)Nc2ccc(-c3noc(-c4ccccc4OC)n3)cc2)cc1	0	-16	?	-2	22431*	0
Cc1cc(C)cc(N(CC(=O)O)S(=O)(=O)c2c(C)[nH]c(=O)[nH]c2=O)c1	7	1	0	-1	4148	-7
Cc1cccc(C)c1N1CCN(c2nc(N(C)C)oc(=O)c2C#N)CC1	16	-2	0	1	23077*	2
COc1ccc(C(=O)Nc2ccc(S(=O)(=O)N3CCc4ccccc43)cc2)cc1	.	-1	-1	-3	16637*	-6
CCCCOc1ccc(OCCCC)c2c1NC1(N2)C(=O)N(C(C)=O)c2ccccc21	-1	105*	0	-2	5109	-19
CN(C)/C=c1\sc2c(C#N)cc(C(=O)c3ccc(Br)cc3)n2c1=O	28	+	1	3	3184	-8
Cc1cccc(NC(=O)c2cccc3c2C(=O)c2ccccc2-3)c1	27	2	0	0	23188*	0
Cc1cc(C)c(NC(=O)CNC(=O)Cc2sc(C)nc2-c2ccc(F)cc2)c(C)c1	.	-7	0	2	6023	2
Cc1cc(C)c(NC(=O)CSc2nnc(Cc3cccn3C)n2-c2ccc(F)cc2)c(C)c1	-15	0	-3	-2	25100*	-7
Cc1nn2c(N3CCN(C4CCCC4)CC3)cc(C(C)(C)C)nc2c1-c1ccccc1	51*	0	?	-10	23963*	-4
CCOC(=O)C1CCN(C(=O)COC(=O)c2nc3nc(C)cc(C)n3n2)CC1	.	7	5	-1	?	-5
CN1CC(C(=O)c2ccccc2)C(C(=O)c2ccccc2)C1 (centres undefined)	-33	8	-2	-8	4801	?

Screening results: PubChem, several laboratories
